Screens deposited in PubChem BioAssay by NMMLSC.
Hits are enriched below; roughly 1.2% of the tested compounds scored in any of these assays.
RGS16-Gao = regulators of human RGS16-Galphao interaction | O15492+P09471 | 220,000 tested, 0.38% active | bead-based flow cytometry RGS16-Galphao binding, fluorescence; actives lie on both sides | binding response (% of control), % at 10 µM;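 also: Galphao activated by GDP with aluminum fluoride before binding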
Target sequence (O15492 whole entry, looked up): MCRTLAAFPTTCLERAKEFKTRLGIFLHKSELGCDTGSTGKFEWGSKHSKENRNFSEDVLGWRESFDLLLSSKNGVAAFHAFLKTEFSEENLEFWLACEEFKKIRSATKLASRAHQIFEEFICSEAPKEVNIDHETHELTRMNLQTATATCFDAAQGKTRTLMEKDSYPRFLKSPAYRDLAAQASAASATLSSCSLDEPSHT
Target sequence (P09471 whole entry, looked up): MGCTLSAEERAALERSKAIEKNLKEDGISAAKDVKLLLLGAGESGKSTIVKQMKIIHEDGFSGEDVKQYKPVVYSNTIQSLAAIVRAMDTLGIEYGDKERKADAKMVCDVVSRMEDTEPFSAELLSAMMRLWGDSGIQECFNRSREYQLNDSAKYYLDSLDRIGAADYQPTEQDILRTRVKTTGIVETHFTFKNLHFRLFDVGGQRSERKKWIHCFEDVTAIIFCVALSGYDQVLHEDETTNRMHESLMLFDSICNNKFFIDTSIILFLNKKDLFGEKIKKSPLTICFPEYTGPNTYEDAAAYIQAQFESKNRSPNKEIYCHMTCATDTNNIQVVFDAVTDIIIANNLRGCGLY
Avidin fluor = avidin bead compound fluorescence profile; Avidin beads, compound fluorescence 488/530 nm, flow cytometry; hits give high values; 220,000 tested, 0.38% active; AID 1775; fluorescence (KMESF) at 10 µM; in the data active = fluorescence above about 47
GSH fluor = compound fluoresces at 488/530 nm on GSH beads | 190,000 tested, 0.25% active | fluorescence (KMESF) at 10 µM | GSH beads flow cytometry, compound fluorescence 488/530 nm; hits give high values; in the data active = fluorescence above about 89;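 also: glutathione beads carrying GST-tagged Bcl family fusion proteins plus one bare bead set; values are compound well signal with DMSO vehicle wells as background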
RGS4-Gao reg = modulates binding of RGS4 to human Galphao; binding response (% of control), % at 10 µM; 220,000 tested, 0.33% active; Multiplexed bead flow cytometry; actives lie on both sides; in the data active = binding response below about 49% or above about 150%; inactive = in between;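 also: fluorescent Galphao activated with aluminum fluoride binding bead-coupled RGS4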
Target sequence (P09471 whole entry, looked up): as above
RGS7-Gao reg = regulators of human RGS7-Galphao interaction; Multiplexed bead flow cytometry, RGS7-Galphao binding; actives lie on both sides; binding response (% of control), % at 10 µM; 220,000 tested, 0.35% active; in the data active = binding response below about 49% or above about 150%; inconclusive = no clear call, values can overlap the other calls; inactive = in between;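 also: fluorescent Galphao held in activated GDP-AlF4 state binding bead-coupled RGS7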
RGS8-Gao reg = modulates binding of RGS8 to human Galphao; multiplexed bead flow cytometry; actives lie on both sides; response (percent of control binding), % at 10 µM; 220,000 tested, 0.34% active; AID 1423; in the data active = response below about 60% or above about 140%; inactive = in between;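 also: Galphao activated as the GDP aluminium fluoride complex binding bead-coupled RGS8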
RGS4-Gao HTS = regulators of human RGS4-Galphao interaction; shares compounds with RGS16-Gao; multiplexed bead flow cytometry, RGS–Galpha-o binding; RGS4–Galpha-o binding response, % at 10 µM; 1,600 tested, 99% active;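 also: fluorescently labeled Galpha-o bound to GDP with aluminium fluoride binding biotinylated RGS beads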
Avidin counter = biotin-avidin bead binding disruption counter-screen; AID 1783; streptavidin beads, fluorescein-biotin binding, flow cytometry; shares compounds with RGS16-Gao; 1,700 tested, under 10 active; inhibition, % at 10 µM;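 active = inhibition above 50%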;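 also: median green fluorescence of gated singlet beads compared with DMSO control wells; 0% = DMSO wells and 100% = complete loss of bead fluorescence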
RGS8-Gao single = RGS8-Galphao interaction regulation, single point confirmation | AID 1836 | 1,700 tested, 3% active | shares compounds with RGS16-Gao | bead-based flow cytometry RGS8-Galphao binding, fluorescence; actives lie on both sides | binding response (% of control), % at 10 µM; in the data active = binding response below about 72% or above about 130%; inactive = in between;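 also: Galphao activated as GDP AlF4 complex before binding bead RGS8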
RGS7-Gao confirm = confirmation of regulators of human RGS7-Galphao interaction. response (percent of control binding), % at 10 µM. bead-based flow cytometry RGS7-Galphao binding; actives lie on both sides. 1,700 tested, 7.8% active. AID 1837. shares compounds with RGS16-Gao; in the data active = response below about 75% or above about 130%; inactive = in between;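 also: fluorescent Galphao activated with GDP and aluminum fluoride binding bead-coupled RGS7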
RGS16-Gao single = confirmation of regulators of human RGS16-Galphao interaction; AID 1838; bead-based flow cytometry, RGS16-Galphao binding; actives lie on both sides; shares compounds with RGS16-Gao; 1,700 tested, 4% active; response (% of control binding), % at 10 µM; in the data active = response below about 74% or above about 130%; inactive = in between;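 also: Galphao activated as the GDP aluminium fluoride complex binding bead-coupled RGS16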
RGS4-Gao confirm = RGS4-Galphao interaction regulation, single point confirmation. shares compounds with RGS16-Gao. RGS4-Galphao binding, multiplexed bead flow cytometry; actives lie on both sides. binding response (% of control), % at 10 µM. 1,700 tested, 4% active; in the data active = binding response below about 74% or above about 130%; inactive = in between
RGS19-Gao conf = RGS19-Galphao interaction regulation, single point confirmation. response (percent of control binding), % at 10 µM. 1,700 tested, 5% active. shares compounds with RGS16-Gao. AID 1841. bead-based flow cytometry RGS19-Galphao binding; actives lie on both sides; in the data active = response below about 50% or above about 160%; inactive = in between;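 also: 100% = no compound control and 0% = blank background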
An asterisk follows results filed as active; [ ] = another dose, or the depositor's remark. Unless noted, no rule for the calls is given here.

What do the screens show for `O=C(c1ccc(Cl)cc1)N1CCCC(c2ccccc2)=N1`?
RGS16-Gao: 97.6; Avidin fluor: 8; GSH fluor: 17; RGS4-Gao reg: 98.8; RGS7-Gao reg: 93.9; RGS8-Gao reg: 99.8

How did COc1ccc(Nc2nc3[nH]c(=O)cc(O)c3s2)cc1 do in these assays?
RGS16-Gao: 12.3*; Avidin fluor: 2; GSH fluor: 14; RGS4-Gao reg: 23.4*; RGS7-Gao reg: 20.7*; RGS8-Gao reg: 15.8*; Avidin counter: -1.2; RGS8-Gao single: 99.0; RGS7-Gao confirm: 86.7; RGS16-Gao single: 95.5; RGS4-Gao confirm: 94.3; RGS19-Gao conf: 70.3

How did O=C(CN1CCN(c2ccccc2O)CC1)NC(c1ccccc1)c1ccccc1 do in these assays?
RGS16-Gao: 243.7*[activator]; Avidin fluor: 5; GSH fluor: 16; RGS4-Gao reg: 114.4; RGS7-Gao reg: 114.5; RGS8-Gao reg: 136.6; RGS4-Gao HTS: 114.4*; Avidin counter: 2.4; RGS8-Gao single: 104.7; RGS7-Gao confirm: 105.2; RGS16-Gao single: 101.3; RGS4-Gao confirm: 104.2; RGS19-Gao conf: 92.3

How did CSc1ccc(C2C(C#N)=C(N)Oc3c2ccc(=O)c2c(C)oc(C)c32)cc1 (stereo unspecified) do in these assays?
RGS16-Gao: 472.6; Avidin fluor: 93*; GSH fluor: 159*; RGS4-Gao reg: 179.6*[activator]; RGS7-Gao reg: 254.3*[activator]; RGS8-Gao reg: 132.2; Avidin counter: 2.0; RGS8-Gao single: 98.6; RGS7-Gao confirm: 96.0; RGS16-Gao single: 101.2; RGS4-Gao confirm: 100.2; RGS19-Gao conf: 98.1

What do the screens show for `CC1CCCC(C)N1S(=O)(=O)c1ccc(S(=O)(=O)NCc2ccccc2)cc1` (stereo unspecified)?
RGS16-Gao: 22.2*; Avidin fluor: 3; GSH fluor: 22; RGS4-Gao reg: 89.8; RGS7-Gao reg: 92.0; RGS8-Gao reg: 70.9; RGS4-Gao HTS: 89.8*; Avidin counter: 1.1; RGS8-Gao single: 95.7; RGS7-Gao confirm: 103.4; RGS16-Gao single: 99.0; RGS4-Gao confirm: 98.6; RGS19-Gao conf: 109.5

Results for Cc1ccc(S(=O)(=O)c2c(C(=O)c3ccccc3)cnc3cc4c(cc23)OCCO4)cc1 ?
RGS16-Gao: 64.3; Avidin fluor: 6; GSH fluor: 12; RGS4-Gao reg: 93.3; RGS7-Gao reg: 92.9; RGS8-Gao reg: 85.8

How did CCC(C)Nc1nc2c(c(=O)n(C)c(=O)n2C)n1C (stereo unspecified) do in these assays?
RGS16-Gao: 134.7; Avidin fluor: 6; RGS4-Gao reg: 135.2; RGS7-Gao reg: inconclusive; RGS8-Gao reg: 132.0

How did CSC(=S)N(C)C1CCS(=O)(=O)C1 (stereo unspecified) do in these assays?
RGS16-Gao: 24.5*; Avidin fluor: 3; GSH fluor: 13; RGS4-Gao reg: 86.9; RGS7-Gao reg: 85.9; RGS8-Gao reg: 67.5; RGS4-Gao HTS: 86.9*; Avidin counter: -0.2; RGS8-Gao single: 107.5; RGS7-Gao confirm: 105.5; RGS16-Gao single: 93.6; RGS4-Gao confirm: 102.1; RGS19-Gao conf: 53.8

How did CC(C)(C)C(=O)/C=c1\s/c(=C\c2ccc(-c3ccc([N+](=O)[O-])cc3)o2)c(=O)n1CC(=O)NC(N)=O do in these assays?
RGS16-Gao: 100.4; Avidin fluor: 11; GSH fluor: 56; RGS4-Gao reg: 103.7; RGS7-Gao reg: 104.6; RGS8-Gao reg: 99.8

How did COc1ccc(N2CCN(C(=O)c3ccccc3Br)CC2)c([N+](=O)[O-])c1 do in these assays?
RGS16-Gao: 101.4; Avidin fluor: 9; GSH fluor: 21; RGS4-Gao reg: 99.2; RGS7-Gao reg: inconclusive; RGS8-Gao reg: 101.1

How did COc1ccc(CNC(=O)C2CCC(CNc3c(N4CCCCC4)c(=O)c3=O)CC2)cc1 (stereo unspecified) do in these assays?
RGS16-Gao: 14.2*; Avidin fluor: 0; RGS4-Gao reg: 20.3*; RGS7-Gao reg: inconclusive; RGS8-Gao reg: 24.4*; Avidin counter: 0.8; RGS8-Gao single: 107.2; RGS7-Gao confirm: 111.0; RGS16-Gao single: 105.9; RGS4-Gao confirm: 108.4; RGS19-Gao conf: 100.5

Results for Cc1c(NS(=O)(=O)c2ccc(N(C)C3CCCCC3)c([N+](=O)[O-])c2)c(=O)n(-c2ccccc2)n1C ?
RGS16-Gao: 35.2; Avidin fluor: 8; GSH fluor: 9; RGS4-Gao reg: 94.9; RGS7-Gao reg: 91.2; RGS8-Gao reg: 89.6

How did Cc1ccc(-c2nn(-c3ccccc3)cc2/C=C2\SC(=S)N(CC(=O)O)C2=O)cc1 do in these assays?
RGS16-Gao: 49.5; Avidin fluor: 8; RGS4-Gao reg: 95.4; RGS7-Gao reg: inconclusive; RGS8-Gao reg: 98.8

How did Cc1ccc(C(=O)NC(=S)Nc2cc(-c3nc4ccccc4s3)ccc2C)cc1 do in these assays?
RGS16-Gao: 98.0; Avidin fluor: 14; GSH fluor: 13; RGS4-Gao reg: 100.9; RGS7-Gao reg: 99.8; RGS8-Gao reg: 100.2

What do the screens show for `O=C(NCC1OCCc2ccccc21)c1ccc(NC(=O)c2ccc(Cl)cc2Cl)cc1` (stereo unspecified)?
RGS16-Gao: 445.0*[activator]; Avidin fluor: 190*; GSH fluor: 17; RGS4-Gao reg: 315.5*[activator]; RGS7-Gao reg: 329.1*[activator]; RGS8-Gao reg: 142.9*[activator]; Avidin counter: 4.0; RGS8-Gao single: 98.0; RGS7-Gao confirm: 95.2; RGS16-Gao single: 90.3; RGS4-Gao confirm: 94.0; RGS19-Gao conf: 73.4

What do the screens show for `O=C(CCNC(=O)c1ccco1)NCc1ccccc1`?
GSH fluor: 43; Avidin counter: 0.4; RGS8-Gao single: 103.2; RGS7-Gao confirm: 105.6; RGS16-Gao single: 105.6; RGS4-Gao confirm: 106.3; RGS19-Gao conf: 98.4
